# Source: publication PMC4336329 (PLoS ONE, 2015)
# The whole screen tested about 310,000 compounds, of which about 14,000 (4.5%) showed an effect of 50% or more. The effect is printed as a negative number. Shown is part of a subset that was picked to be rich in strong results.
# Biological target: human ether-à-go-go-related gene (hERG) potassium channel (human, UniProt Q12809)
# Test: primary screen, population patch clamp on CHO cells stably expressing hERG; higher = less effect of the substance
# 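Note: peak tail current of the secondary pulse compared with the same well before compound.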
# human ether-à-go-go-related gene (hERG) potassium channel, sequence (Q12809 whole entry, looked up): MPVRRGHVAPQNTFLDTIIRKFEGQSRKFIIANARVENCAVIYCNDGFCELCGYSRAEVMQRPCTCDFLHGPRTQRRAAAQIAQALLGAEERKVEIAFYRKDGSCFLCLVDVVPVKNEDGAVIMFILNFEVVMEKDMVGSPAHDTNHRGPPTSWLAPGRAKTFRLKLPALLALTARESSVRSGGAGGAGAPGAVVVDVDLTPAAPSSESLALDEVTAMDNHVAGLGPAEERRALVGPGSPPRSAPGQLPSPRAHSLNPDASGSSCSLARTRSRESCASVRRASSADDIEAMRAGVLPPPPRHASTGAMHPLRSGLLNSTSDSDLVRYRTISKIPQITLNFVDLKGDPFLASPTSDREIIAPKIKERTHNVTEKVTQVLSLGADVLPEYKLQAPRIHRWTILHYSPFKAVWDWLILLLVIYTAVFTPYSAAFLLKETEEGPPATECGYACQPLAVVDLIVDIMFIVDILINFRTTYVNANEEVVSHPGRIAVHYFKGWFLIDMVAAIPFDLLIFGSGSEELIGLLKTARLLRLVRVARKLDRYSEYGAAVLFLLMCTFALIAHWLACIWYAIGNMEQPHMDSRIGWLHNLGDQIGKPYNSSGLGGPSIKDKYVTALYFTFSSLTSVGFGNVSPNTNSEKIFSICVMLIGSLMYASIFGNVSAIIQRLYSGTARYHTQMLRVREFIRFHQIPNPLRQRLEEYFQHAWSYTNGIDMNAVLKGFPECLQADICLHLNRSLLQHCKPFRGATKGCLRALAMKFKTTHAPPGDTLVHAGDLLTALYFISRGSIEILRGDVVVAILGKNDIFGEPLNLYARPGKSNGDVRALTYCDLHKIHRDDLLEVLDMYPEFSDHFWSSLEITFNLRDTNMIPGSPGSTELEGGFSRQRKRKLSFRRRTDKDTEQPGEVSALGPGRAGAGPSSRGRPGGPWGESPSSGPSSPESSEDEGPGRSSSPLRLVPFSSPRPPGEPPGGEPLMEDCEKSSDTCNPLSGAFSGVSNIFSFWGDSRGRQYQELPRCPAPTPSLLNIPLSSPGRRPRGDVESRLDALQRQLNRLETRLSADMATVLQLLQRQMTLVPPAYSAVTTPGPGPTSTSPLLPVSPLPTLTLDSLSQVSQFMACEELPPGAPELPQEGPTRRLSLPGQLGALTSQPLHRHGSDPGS
row,Compound,"hERG current change (%, negative = inhibition) at 10uM"
1,O=C(Nc1ccc(N2CCN(C(=O)c3ccccc3)CC2)c(Cl)c1)c1ccco1,-29.5%
2,Cc1cc2cc(CCNC(=O)c3ccc(S(=O)(=O)N4CCOCC4)cc3)c(=O)[nH]c2cc1C,6.3%
3,CNC(=O)CCN(Cc1ccco1)S(=O)(=O)c1ccc(OC)c(OC)c1,14.1%
4,O=C(Nc1cc(-c2ccccc2)sc1C(=O)O)c1cccc(F)c1,33.5%
5,O=C(c1cccc([N+](=O)[O-])c1)N1CCOCC1,11.7%
6,Cc1ccc(NC(=O)CSc2nnc(-c3ccco3)c(-c3ccco3)n2)cc1,-64.9%
7,Cc1cccn2c(=O)nc(SCC(=O)N3CCOCC3)nc12,9.72%
8,O=C(CN(c1ccc(F)cc1)S(=O)(=O)c1ccc2c(c1)OCCO2)Nc1ccc2c(c1)OCO2,14.4%
9,O=C(Nc1ccc(F)cc1)c1ccc(Br)c(S(=O)(=O)N2CCOCC2)c1,-58.8%
10,CN(Cc1ccccc1)C(=O)c1nc2ccccn2c1CNCCn1cccn1,-32.3%
11,CCCC(c1nnnn1Cc1ccco1)N1CCN(c2ccccc2)CC1.Cl (stereo not drawn),-19.6%
12,CCCCCn1c(=N)n(CC(O)COc2ccccc2OC)c2ccccc21 (stereo not drawn),-75.9%
13,COc1ccc(-c2csc(NC(=O)c3ccccc3NS(=O)(=O)c3ccc(F)c(F)c3)n2)cc1,19.3%
14,Cc1ccc(OC(=O)c2ccc(S(=O)(=O)N(C)C)cc2)c(-n2nc3ccccc3n2)c1,3.83%
15,O=C(CCCN1C(=O)c2cccnc2C1=O)N1CC(=O)N(CCc2ccccc2)C(=O)C1,-9.44%
16,CCNC(=S)N(CCc1ccc(OC)c(OC)c1)Cc1cc2cc(OC)ccc2[nH]c1=O,-56.9%
17,NC12CC3CC(C1)CC(CC(=O)O)(C3)C2,10.8%
18,COCC1CCCCN1C(=O)c1cccc(OC2CCN(S(C)(=O)=O)CC2)c1 (stereo not drawn),14.7%
19,O=C(/C=C/c1ccc(O)c(O)c1)NC(=O)c1ccccc1O,6.74%
20,Cc1nn(-c2ccccc2)c(Cl)c1C(=O)N1CCN(c2ncnc3c2cnn3-c2ccccc2)CC1,-29.1%
21,O=C1C(Cl)=C(Nc2ccccc2O)C(=O)N1c1ccccc1,0.891%
22,O=C(C1=C[C@@H](c2coc3ccccc3c2=O)C[C@@H](OCc2ccc(CO)cc2)O1)N1CCN(Cc2ccc3c(c2)OCO3)CC1,-66.1%
23,COc1ccc(/C=C/C(=O)OCC(=O)c2c(N)n(C)c(=O)n(C)c2=O)cc1,5.38%

row,Compound,"hERG current change (%, negative = inhibition) at 10uM"
1,CCNC(=O)CC1C(=O)N(c2cccc(C)c2)C(=O)N1CCC(C)C (stereo not drawn),-75%
2,Cc1c(C(=O)NNC(=O)c2ccncc2)oc2ccc(Br)cc12,-68.5%
3,CC(Sc1ccccc1)C(=O)N(CCC#N)Cc1cccnc1 (stereo not drawn),6.64%
4,Oc1ccc(/C=N/NP(=S)(c2ccccc2)c2ccccc2)cc1,-3.89%
5,COCCn1c(N)c(Sc2ccc([N+](=O)[O-])cc2)c(=O)[nH]c1=O,-46.5%
6,O=C(OC(C(=O)Nc1ccc([N+](=O)[O-])cc1Br)c1ccccc1)c1ccccc1 (stereo not drawn),5.91%
7,O=C(c1cccs1)N(Cc1cccc(Cl)c1)C1CCS(=O)(=O)C1 (stereo not drawn),-52%
8,Cc1cc(NC(=O)c2ccc(Br)c(S(=O)(=O)N3CCCC3)c2)no1,0.115%
9,O=C(CN1CCN(C(=O)c2ccco2)CC1)Nc1cc(Cl)ccc1Cl,-60.1%
10,O=C(CN1C(=O)CSc2ncccc21)N1CCOCC1,-6.66%
11,c1ccc2c(Nc3nc4c(s3)CCCC4)cccc2c1,2.23%
12,Cn1c(=O)c2nc(-c3ccccc3)oc2c2ccccc21,-1.46%
13,CCn1c(SCc2ccc(C(=O)Nc3cc(C)cc(C)c3)cc2)nnc1-c1ccncc1,-59.2%
14,CCOc1cc2[nH]c(=S)n(CCCOC)c(=O)c2cc1OCC,-12.1%
15,CCCCn1c(SCC(=O)NCc2ccccc2)nc2ccc(N3CCOCC3)cc2c1=O,-13.9%
16,O=[N+]([O-])c1ccccc1OCC(O)CN1CCN(CC(O)COc2ccccc2[N+](=O)[O-])CC1 (stereo not drawn),-60.2%
17,CCOc1ccc(C(=O)NC2CCN(CC(=O)NCc3ccccc3)CC2)cc1,-29.3%
18,CC(=O)Nc1ccc(S(=O)(=O)N(C)CC(=O)Nc2cccc(S(=O)(=O)N3CCCC3)c2)cc1,-8.1%
19,Cl.Nc1ncnc2sc3c(c12)CCNC3,25.4%
20,COc1ccc(OC)c(S(=O)(=O)N2CCN(CC(O)COc3ccccc3)CC2)c1 (stereo not drawn),-34.7%
21,CC(C)n1c(O)c(N=NC(=O)CNC(=O)Cc2ccc(Cl)cc2)c2ccccc21,-39.1%
22,O=C(C1CC=CCC1)N1CCC(CO)(Cc2ccc(Cl)cc2)CC1 (stereo not drawn),-7.77%
23,Cc1ccc(S(=O)(=O)NC(=O)C2CCCCC2)cc1,14.3%

row,Compound,"hERG current change (%, negative = inhibition) at 10uM"
1,COc1ccc(Cl)cc1NC(=O)C1(c2cccs2)CCOCC1,-17.8%
2,CCOc1ccccc1NC(=O)C(c1ccccc1)N1CCN(C(=O)c2ccco2)CC1 (stereo not drawn),-57.7%
3,COc1cc(C#N)ccc1OCC(=O)NCCC1=CCCCC1,-13.2%
4,O=C(Nc1ccc(-c2cccc(F)c2)cc1)C1CCCN(Cc2ccccn2)C1 (stereo not drawn),-42.3%
5,COc1ccc(OCCCC(=O)NCCc2ccccc2)cc1,-7.79%
6,CSCC(C)N1CCC(CCC(=O)NC2CC2)CC1 (stereo not drawn),-18.1%
7,Cc1nn(-c2ccccc2)c(N2CCCCC2)c1/C=N/NC(=O)c1ccncc1,7.3%
8,O=C(c1ccc(F)cc1)C(Cc1ccccc1)N1CCCCC1 (stereo not drawn),1.82%
9,CC1CCCN(CC(O)COc2ccc(-c3ccccc3)cc2)C1 (stereo not drawn),-73.4%
10,OCCOCCNc1ncnc2c1cnn2-c1ccccc1,9.79%
11,CCOC(=O)Cn1cc(C#N)c(=O)[nH]c1=O,-17.8%
12,COc1ccc(COCC(O)CN2CCCCC2)cc1OC.Cl (stereo not drawn),16.6%
13,O=C(NCC(c1cccnc1)N1CCN(c2ccccc2)CC1)Oc1ccccc1 (stereo not drawn),-19.2%
14,Cc1ccc(CNC(=O)c2ccc(CS(=O)Cc3cccc(Cl)c3)o2)cc1 (stereo not drawn),-21.5%
15,CC(Oc1ccc(F)cc1)C(=O)Nc1cc(S(=O)(=O)N2CCOCC2)ccc1N1CCCCC1 (stereo not drawn),6.32%
16,CC(C)Oc1ccc(N2CC(C(=O)Nc3ccccc3F)CC2=O)cc1 (stereo not drawn),-17.2%
17,Cc1ccc(OCC(=O)N2CCN(C(=O)c3ccc([N+](=O)[O-])cc3)CC2)cc1,-83.4%
18,O=C(NCCc1ccccc1)c1ccc(-n2cnnn2)cc1,-4.78%
19,O=C(CSc1ccccc1Cl)N1CCC(c2nc3ccccc3s2)CC1,-7.4%
20,COc1ccc(CN2CCCC(C(=O)c3ccc(Cl)cc3)C2)c(O)c1 (stereo not drawn),-67.7%
21,COc1ccc(-c2cc3nc(C)c(CCC(=O)NC(C)CCc4ccco4)c(C)n3n2)c(OC)c1 (stereo not drawn),-62%
22,CCCCCn1c(SCCCC)nc2c1c(=O)[nH]c(=O)n2C,-3.74%
23,COc1ccccc1N1CCN(C2CCCN(C(=O)c3cc(C)oc3C)C2)CC1 (stereo not drawn),-3.28%

row,Compound,"hERG current change (%, negative = inhibition) at 10uM"
1,O=C(N1CCOCC1)N1CCN(S(=O)(=O)N2CCOCC2)CC1,11.3%
2,COc1ccc(C(=O)COc2ccc3ccc(=O)oc3c2)cc1,-3.32%
3,CC1CCC(C(C)C)C(OCC(O)CN2CCOCC2)C1.Cl (stereo not drawn),-0.613%
4,O=C(Cc1coc2cc3c(cc12)CCC3)OCc1cc(=O)n2c(n1)sc1ccccc12,4.53%
5,CCn1cc([N+](=O)[O-])c(C(=O)N2N=C(c3ccc4ccccc4c3)CC2c2ccccc2O)n1 (stereo not drawn),3.19%
6,CCOc1cccc(N2C(=O)CC(N(CCc3ccc(OC)c(OC)c3)C(=O)CC)C2=O)c1 (stereo not drawn),24.9%
7,Cc1ccc(-c2nnn(CC(=O)N(c3ccccc3F)C(CC(C)C)C(=O)NCC3CCCO3)n2)cc1 (stereo not drawn),-13%
8,COc1ccc(Cl)cc1NC(=S)NCc1ccccn1,9%
9,CCOc1ccc(NC(=O)c2ccc(N3CC4CC(C3)c3cccc(=O)n3C4)c(N)c2)cc1 (stereo not drawn),-21.7%
10,COc1ccc(CN2CCN(C(=O)C3CCC(CNS(=O)(=O)c4ccc(C)cc4)CC3)CC2)c(OC)c1OC (stereo not drawn),-27.5%
11,Cc1ccc(OCc2nc(C#N)c(N3CCN(Cc4ccccc4)CC3)o2)cc1,-6.23%
12,Cn1cc(CN2CCCC(C(=O)c3cccs3)C2)c(-c2cccc(Cl)c2)n1 (stereo not drawn),-39.2%
13,COc1ccc(S(=O)(=O)N(C)C)cc1NC(=O)COC(=O)c1nc2nccc(C)n2n1,9.68%
14,CCOC(=O)c1ccc(NC(=O)COc2ccc(CNC3CCCCC3)cc2OC)cc1,-26%
15,CCC1=NN2C(=N)/C(=C/c3ccc(OS(=O)(=O)c4ccccc4)cc3)C(=O)N=C2S1,-3.25%
16,Cc1ccc(NC(=O)c2ccc([N+](=O)[O-])cc2)cc1S(=O)(=O)N(C)C,-39.6%
17,COc1ccc(NC(=O)CCNS(=O)(=O)c2ccc(NC(C)=O)cc2)cc1Cl,22.8%
18,CC(C)(C)C(=O)NC(=S)Nc1cc(C(=O)O)ccc1Cl,4.5%
19,CN(Cc1ccc(C(F)(F)F)cc1)C(=O)C1CCC(=O)N(C2CC2)C1 (stereo not drawn),-51.7%
20,c1ccc2c(N3CCCCC3)nc(N3CCOCC3)nc2c1,-33.7%
21,COc1ccc(OCC(O)Cn2c(=N)n(CCN3CCOCC3)c3ccccc32)cc1.Cl (stereo not drawn),-34.7%
